Source: PubChem BioAssay (University of Kansas High Throughput Screening Laboratory)
This is a sample that favours compounds with a hit; in the whole collection about 3.5% have one here.
Pf apPOL block – Pf-apPOL DNA polymerase inhibition. 210,000 compounds, 0.25% hits. AID 1794808. inhibition, % at 10 µM. Recombinant Pf-apPOL, molecular beacon fluorescence, 1.5 h
mHTT-CaM PPI inh – inhibitors of human mutant huntingtin-calmodulin interaction. inhibition, % at 15 µM. P42858. AID 1671202. 190,000 compounds, 3.6% hits. AlphaScreen His-mHTT/GST-CaM binding, luminescence
Hits are given with their value; n = inactive; x = no result given. Cut-off read from the data, not from the text of the source: active = inhibition above about 50%; inactive = the rest.

SMILES	Pf apPOL block	mHTT-CaM PPI inh
CSc1ccc(C2C(C#N)=C(N)Oc3cc(N(C)C)ccc32)cc1 (centres undefined)	n	n
COc1ccc(OC)c(CNc2ccc(F)c(Cl)c2)c1	n	n
Cc1ccc(C)c(N(C)S(=O)(=O)c2ccc3[nH]cc(C(=O)N4CCOCC4)c(=O)c3c2)c1	n	n
Cc1ccc2nc(/C(C#N)=C/c3cccc(Br)c3)[nH]c2c1	n	n
COc1ccccc1N(C)c1cc2c(c3c1ccn3C)C1CCC2C1 (centres undefined)	n	83
Cc1nnc2cc(N3CCN(Cc4ccsc4)CC3)cnn12	n	n
Cc1noc(-c2nn(C)c3c2CN(C(=O)c2ccccc2Br)CC3)n1	n	n
COc1ccc(Br)cc1S(=O)(=O)N1CC(C)CC(C)C1 (centres undefined)	n	n
Cn1c(C(=O)NCc2ccc(F)cc2)cc2ccncc21	n	n
CN(C)c1cc(Nc2ccccc2)c2c3c(onc13)-c1ccccc1C2=O	n	96.0
O=C(NCCNC(=O)c1ccccc1O)c1ccccc1O	n	n
O=C(Nc1c2c(nn1-c1ccc(F)cc1)CSC2)c1cccs1	n	51
O=C(c1ccccn1)N1CCC(Oc2cc(N3CCOCC3)ncn2)C1 (centres undefined)	n	n
O=S(=O)(c1cccc2nsnc12)N1CCN(c2ccccc2)CC1	n	x
COCCNc1nc(SCC(=O)Nc2cccc(C(F)(F)F)c2)nc2ccccc12	n	67.0
O=C1Nc2ccccc2C12Oc1ccccc1C1CC(c3ccc(Cl)cc3)=NN12 (centres undefined)	n	100.0
CN(CC12CC3CC(CC(C3)C1)C2)S(=O)(=O)N1CCCCC1	x	n
COC(=O)c1ccc(NC(=O)c2ccc(=O)n(Cc3ccc(C)cc3)c2)cc1	n	n
CN(C(=O)Cc1c[nH]c2ccccc12)C(C(=O)Nc1ccc2c(c1)OCO2)c1ccccc1 (centres undefined)	n	88
CCOc1ccc2nc(C)cc(Nc3ccc(C)c(Cl)c3)c2c1	n	95
Cn1c(SCC(=O)c2ccccc2)nnc1-c1ccc(NC(=O)c2ccccc2Cl)cc1	n	n
O=C(NCc1cccc(F)c1)C1c2ccccc2CCN1C(=O)C1CC1 (centres undefined)	n	n
COc1ccccc1C1CC(c2ccc(I)cc2)Nc2ncnn21 (centres undefined)	n	n
O=C(c1ccco1)N1CCN(C(=O)C2CCCN(c3cn[nH]c(=O)c3)C2)CC1 (centres undefined)	n	n
COc1ccccc1C1CC(c2cccc(F)c2)=NN1C(=O)CN1CCN(C)CC1 (centres undefined)	n	99
SMILES	Pf apPOL block	mHTT-CaM PPI inh
N#CC1=CN(c2cccc(C(F)(F)F)c2)c2cc(F)ccc2S1(=O)=O	n	n
CC(=O)N1CCc2cc(N3CC(C(=O)NCc4ccc(C(F)(F)F)cc4)CC3=O)ccc21 (centres undefined)	n	n
CCn1c(C2CCN(S(=O)(=O)c3ccc(C(F)(F)F)cc3)C2)nc2ccncc21 (centres undefined)	n	n
O=C1OC(c2cccc([N+](=O)[O-])c2)=N/C1=C\c1ccc(-c2cccc([N+](=O)[O-])c2)o1	n	n
Cc1ccc(NCC(O)Cn2c(C)c(C)c3ccccc32)c(C)c1 (centres undefined)	n	82
Cc1ccc2nc(C(=O)N3CCCC3)cc(Nc3ccccc3)c2c1	n	n
CCCOc1ccc(/C=C2\C(=O)ON=C2C)cc1OCC	n	85
O=S(=O)(Nc1ccc(F)cc1)c1cccnc1Nc1cccc(Cl)c1	n	93.3
CCN1c2cc(C)ccc2-n2cccc2C12CCN(C(=O)Nc1ccccc1)CC2	n	51.9
COc1ccc2c(c1)CCCN2C(=O)c1ccc(C(=O)c2ccccc2)cc1	n	n
Cc1ccccc1Nc1nccc(C2CCCN(C(=O)Cc3cccs3)C2)n1 (centres undefined)	n	n
COc1ccc(N=C2NC(=O)/C(=C/c3ccc(OCC(C)C)cc3)S2)cc1	n	n
Cc1cccc(OCCOCCN2CCCCCC2)c1	n	n
O=C1OC2CC3CC2C1C3C(=O)N(Cc1ccccc1)Cc1ccccc1 (centres undefined)	n	n
CC1=CC(=O)C(Br)=CC1=NS(=O)(=O)c1ccc(C)cc1	n	64
Cn1nc(COc2ccccc2)c2c1CCN(Cc1ccoc1)C2	n	67
O=C1/C(=C/C2CCCO2)CC/C1=C\C1CCCO1 (centres undefined)	x	68
Cc1cccc(NC(=O)CSCc2ccc(Cl)cc2)c1C	n	n
COc1ccc(NC(=O)CN2CCN(C3c4ccccc4-c4ccccc43)CC2)cc1Cl	n	n
CC(C)Cc1nnc(NS(=O)(=O)Cc2ccccc2)s1	n	n
